A selection: hits, their analogues and other compounds. The true share with any hit is near 2.3%.
M1 antag: human M1 muscarinic receptor antagonists, primary screen, CHO-K1 cells, Fluo-8 calcium fluorescence, 1536-well. Muscarinic acetylcholine receptor M1 (Homo sapiens), P11229. CHO-K1 hM1, ACh EC80 antagonist. inhibition, % at 3 µM. 1.3% of 360,000 active. AID 588852, 2011;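 active = percent inhibition above its own plate's cutoff, namely the mean of that plate's compound wells plus 3 SD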;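 also: peak over basal fluorescence ratio during 140 s after agonist addition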
Target sequence (P11229 whole entry, looked up): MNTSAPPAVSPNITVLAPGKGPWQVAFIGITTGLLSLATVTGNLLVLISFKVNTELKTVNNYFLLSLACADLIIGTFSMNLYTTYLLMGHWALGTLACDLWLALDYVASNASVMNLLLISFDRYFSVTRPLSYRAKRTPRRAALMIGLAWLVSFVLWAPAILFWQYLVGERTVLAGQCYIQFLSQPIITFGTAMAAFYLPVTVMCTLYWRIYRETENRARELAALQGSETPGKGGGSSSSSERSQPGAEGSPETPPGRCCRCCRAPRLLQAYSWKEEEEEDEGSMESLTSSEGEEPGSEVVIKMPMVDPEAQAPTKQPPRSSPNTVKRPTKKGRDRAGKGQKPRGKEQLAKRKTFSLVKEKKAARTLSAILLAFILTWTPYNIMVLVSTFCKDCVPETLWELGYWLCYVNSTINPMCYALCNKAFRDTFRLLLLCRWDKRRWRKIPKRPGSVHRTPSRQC
CHRM1 agonist: human M1 muscarinic receptor agonists, primary screen, Fluo-8 calcium fluorescence, CHO-K1 cells, HTS | CHO-K1 hM1, agonist mode; 0% DMSO, 100% acetylcholine EC100 | 0.33% of 360,000 active | activation, % at 3 µM | AID 588814, 2011;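 active = activation above the run's mean compound activation plus 3 SD, cut at about 16% in these data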;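 also: peak over basal fluorescence ratio within a 140 s kinetic read after compound addition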
CHO-K1 Ca PAM: nonselective calcium activators in parental CHO-K1 cells, primary screen, counter-screen for M1 PAM project, cell-based, Fluo-8 calcium fluorescence, full deck, 1536-well; activation, % at 3 µM; ATP EC20; 0% at ATP EC20, 100% at ATP max; 0.02% of 360,000 active;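 active = activation above the run cutoff, the mean activation of all test compounds plus 3 SD, cut at about 40% in these data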;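 also: peak over basal fluorescence ratio in a 140 s read after ATP addition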
CHO-K1 Ca ag: counter-screen for M1 agonists: effect in parental CHO-K1 cells; activation, % at 3 µM; 0.48% of 360,000 active; Fluo-8 calcium fluorescence; scaled to maximal ATP response, vehicle zero; AID 602248, 2012; in the data active = activation above about 15%;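 also: untransfected CHO-K1 host cells lacking M1 receptor as counterscreen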
CHRM1 PAM: human M1 muscarinic receptor positive allosteric modulators, primary screen, CHO-K1 cells, Fluo-8 calcium fluorescence, 1536-well. 0.088% of 360,000 active. Muscarinic acetylcholine receptor M1 (Homo sapiens), P11229. CHO-K1 hM1, ACh EC20; 0% = ACh EC20, 100% = maximal ACh. activation, % at 3 µM. AID 588819, 2011; in the data active = activation above about 19%, passing the limit was not always enough
CHO-K1 Ca antag: nonselective inhibitor or artifact in parental CHO-K1 cells; ATP-induced calcium, Fluo-8 fluorescence; inhibition, % at 3 µM; 0.6% of 360,000 active; AID 602250;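 active = inhibition above a per-plate cutoff, the plate's mean sample inhibition plus 3 SD, cut at about 24% in these data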
Large screens that a line does not name were inactive.

O=C(COc1ccc(S(=O)(=O)N2CCOCC2)cc1)NCc1ccccc1	M1 antag 29.2
CC1CN(C(=S)Nc2ccccc2)C(C)CN1C=O (stereo not drawn)	none
COCCNC(=O)C1(C)CCCN(C(=O)c2c(F)ccc(C)c2F)C1 (stereo not drawn)	none
O=C(c1ccccc1)c1ccc2ccccc2c1	none
O=C(OCCNc1nc(-c2ccccc2)nc2ccccc12)c1cccnc1	none
Cc1cccc(C(=Cc2ccc([N+](=O)[O-])cc2)C(=O)O)c1	none
Cc1ccc(S(=O)(=O)N2CCNC(=O)CC2)cc1	CHO-K1 Ca ag 23
Cc1ccc(NC(=O)C2CCN(S(=O)(=O)c3c(C)nn(C)c3C)CC2)c(Cl)c1	CHO-K1 Ca antag 37
c1ccc(NCn2cncn2)nc1	CHO-K1 Ca antag 27.9
CCOC(=O)C1CCCN(Cc2nc(N)nc(Nc3ccc(Cl)cc3)n2)C1 (stereo not drawn)	CHRM1 agonist 37.0
NC(=O)C1CCN(Cc2ccc(OCc3ccccc3)cc2)CC1	none
Cc1cc(C)c(NS(=O)(=O)c2cccc3cccnc23)c(C)c1	CHO-K1 Ca antag 27
Cc1cc(C)cc(NC(=O)Nc2ccc3c(c2)N(C)C(=O)CS3)c1	M1 antag 43.5
COc1ccccc1NC(=S)NC(=O)Cc1ccc(Cl)cc1	none
O=C(NC(=S)NNC(=O)c1ccc(Cl)cc1Cl)c1cccnc1	none
CCn1c(SCC(=O)Nc2cccc(C)c2)nc2nc3c(cc2c1=O)COC(C)(C)C3	CHO-K1 Ca ag 16.0
CN(C)CC(c1ccccc1)c1ccccc1	none
O=C(NCc1ccco1)/C(=C/C=C\c1ccccc1)NC(=O)c1ccc(Br)o1	CHO-K1 Ca ag 18
COc1cccc(-c2cnc3c(NC(C)=O)cc(-c4ccsc4)cn23)c1	none
COC(=O)c1ccccc1OCCN1CCCCCC1	none
CC(=O)c1cccc(NC(=O)Nc2ccc3c(c2)N(C)C(=O)CS3)c1	M1 antag 35.4
CN1CCN(C(=O)C2CCN(c3ncc(C(F)(F)F)cc3Cl)CC2)CC1	M1 antag 72.5
CN(C)CCC(=O)C(Cc1ccccc1)c1ccccc1 (stereo not drawn)	M1 antag 73
O=C(c1cc(COc2ccc3ncccc3c2)on1)N1CCCC(O)C1 (stereo not drawn)	none
OC(c1cccnc1)c1nc(/C=C/c2ccc(C(F)(F)F)cc2)cs1 (stereo not drawn)	none
Cc1ccccc1C(=O)NNC(=S)NC(=O)c1ccc(Cl)cc1Cl	CHRM1 agonist 85.3, CHO-K1 Ca ag 88.8
CC(C)Cn1c(N)c(C(=O)COC(=O)c2c(O)c(Cl)cc(Cl)c2Cl)c(=O)n(C)c1=O	CHRM1 PAM 28
CCC(C)NC(=O)CCS(=O)(=O)c1ccc(Br)s1 (stereo not drawn)	none
CN1CCN(S(=O)(=O)c2ccc(NC(=O)Nc3cccc(Cl)c3)cc2)CC1	none
Cc1ccc2ccccc2c1C(O)c1ncc(-c2ccccc2Cl)[nH]1 (stereo not drawn)	none
Cc1cc(N2CCCCC2)nc(NCc2ccccc2)n1	CHRM1 agonist 21, CHO-K1 Ca ag 20
COCCNc1nc(Nc2ccc(C(=O)OC)cc2)c2sccc2n1	none

Source: PubChem (The Scripps Research Institute Molecular Screening Center)
